The values that follow come from PubChem BioAssay (NCI).

SMILES strings stand for the structures. This is part of a sample that, as a whole, favours compounds with a hit. Of some 83,000 tested, about 20% had one in any assay.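 The endpoint reported here, percent growth, reads 100 for growth as untreated, 0 for no net growth and -100 for all cells dead.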 Unmarked numbers belong to inactive results. Calls of active or inactive are those of the source. The calls were made as follows: active = growth percent below 10; inactive = the rest.

Holding throughout (test): NCI-60 one-dose screen, 48 h (100 = growth as untreated, 0 = no growth, -100 = all killed)
The subject of one test is HCT-15 colon. The following applies: 10 µM.
In the next test the test system is SNB-75 CNS. The following applies: 10 µM.
The test system of the next test is SNB-19 CNS. The following applies: 10 µM.
In a further test the test system is U251 CNS. Conditions: 10 µM.
Another test deals with PC-3 prostate. Conditions: 10 µM.
In the next test the test system is SK-MEL-5 melanoma. The following applies: 10 µM.
The subject of another test is UACC-62 melanoma. The following applies: 10 µM unless noted.
Another test concerns LOX IMVI melanoma. The following applies: 10 µM.
The next test relates to SK-MEL-28 melanoma. The following applies: 10 µM.
The test system of another test is HT29 colon. The following applies: 10 µM.

As to `COc1cc(C(=O)N/N=C/c2cccc([N+](=O)[O-])c2)cc(OC)c1OC`, the growth was 52.1% in the test on HCT-15 colon; 29.5% in the test on SNB-75 CNS; 69.7% in the test with SNB-19 CNS; 55.6% in the test on U251 CNS; 67.5% with PC-3 prostate; 19% with SK-MEL-5 melanoma. For the same molecule, the growth was 50.5% in the test on UACC-62 melanoma and 50.2% with LOX IMVI melanoma.

`C#CC(C(C)C)N(CCO)CCCC` (centres undefined): the growth in the test on HCT-15 colon is 94.9%; in the test with SNB-75 CNS, 83.6%; with SNB-19 CNS, 107%; in the test with U251 CNS it was 97.7%; with PC-3 prostate, 94.7%; in the test on SK-MEL-5 melanoma it was 100%. In addition, the growth was 107% in the test on UACC-62 melanoma, 107% in the test on LOX IMVI melanoma and 101% in the test on SK-MEL-28 melanoma.

On to `C=CC[N+](C)(C)C`, for which the growth was 98.7% in the test on HCT-15 colon; 94.3% with SNB-75 CNS; 98.7% with SNB-19 CNS; 101% in the test with U251 CNS; 97.6% with PC-3 prostate; 105% in the test on SK-MEL-5 melanoma. Also, the growth was 102% in the test with UACC-62 melanoma, 92.2% with LOX IMVI melanoma and 107% in the test with SK-MEL-28 melanoma.

Regarding `CC1(C)Nc2cccc3c(N=Nc4ccc(N=Nc5ccccc5)c5ccccc45)ccc(c23)N1`, the growth was 77.5% with HCT-15 colon; 73% with SNB-75 CNS; 124% in the test with SNB-19 CNS; 110% in the test with U251 CNS; 89.6% with PC-3 prostate; 92.9% with SK-MEL-5 melanoma. For the same molecule, the growth with UACC-62 melanoma is 79.2%; in the test with LOX IMVI melanoma, 77.6%; in the test with SK-MEL-28 melanoma, 116%.

With `N=c1c(C(=O)OCc2ccccc2)ncc(CCl)n1O`, the growth in the test with HCT-15 colon is 99.7%; in the test with SNB-75 CNS, 83.6%; with SNB-19 CNS it was 95.6%; in the test with U251 CNS, 71.4%; in the test on PC-3 prostate it was 95.9%; with SK-MEL-5 melanoma, 96.9%. Moreover, the growth in the test with UACC-62 melanoma was 91.1%; in the test with LOX IMVI melanoma, 42.2%; with SK-MEL-28 melanoma it was 98.1%.

`CC1(C(N)=O)CCC(C(=O)O)C1(C)C` (centres undefined): the growth with HCT-15 colon was 96.4%; with SNB-75 CNS, 92.4%; with SNB-19 CNS, 99%; with U251 CNS, 98.2%; in the test with PC-3 prostate, 98.1%; with SK-MEL-5 melanoma it was 98%. Also, the growth was 87% with UACC-62 melanoma, 104% in the test with LOX IMVI melanoma and 103% in the test with SK-MEL-28 melanoma.

Take `N#Cc1c(N)sc(=S)c2c1CCCC2`: the growth in the test with HCT-15 colon is 104%; in the test on SNB-75 CNS it was 104%; in the test with SNB-19 CNS it was 105%; in the test with U251 CNS it was 107%; with PC-3 prostate, 100%; in the test on SK-MEL-5 melanoma it was 114%. Besides, the growth with UACC-62 melanoma is 114%; with LOX IMVI melanoma, 99.4%; in the test on SK-MEL-28 melanoma, 112%.

Consider `O=C(c1ccccc1)C1CCC1`, for which the growth in the test with HCT-15 colon is 99.7%; with HT29 colon, 85.4%; in the test with SNB-19 CNS it was 103%; in the test with U251 CNS it was 76.1%; in the test with UACC-62 melanoma, 94%; in the test with LOX IMVI melanoma, 106%.

As for `COc1ccc(NC(=O)CCl)cc1`, the growth in the test with HCT-15 colon is 72.3%; in the test on HT29 colon it was 67.3%; in the test with SNB-19 CNS, 104%; in the test with U251 CNS it was 6.32% (active); with SK-MEL-5 melanoma it was 65.3%; in the test with UACC-62 melanoma it was 83.1%. Further, the growth in the test with SK-MEL-28 melanoma is 97.2%.

In the case of `CC1Cc2ccccc2O1` (centres undefined), the growth is 99.1% in the test with HCT-15 colon; 105% with SNB-75 CNS; 117% with SNB-19 CNS; 111% in the test with U251 CNS; 108% in the test on SK-MEL-5 melanoma; 122% in the test on UACC-62 melanoma. Besides, the values for the growth in the test on LOX IMVI melanoma and in the test on SK-MEL-28 melanoma were 97.4% and 114%, respectively.

For the molecule `O=S(=O)(O)c1cc(O)c2c(N=Cc3ccccc3O)c(S(=O)(=O)O)ccc2c1`, the growth with HCT-15 colon is 99.9%; with SNB-75 CNS it was 93.4%; with SNB-19 CNS it was 108%; in the test with PC-3 prostate it was 95.5%; in the test with SK-MEL-5 melanoma, 103%; in the test with UACC-62 melanoma, 113%. Moreover, in the test on SK-MEL-28 melanoma, the growth was 114%.

Regarding `S=C1NCc2cncnc2N1`, the growth in the test on HCT-15 colon was 95.4%; with SNB-75 CNS, 86.6%; in the test with SNB-19 CNS it was 109%; in the test with PC-3 prostate, 96.1%; in the test on SK-MEL-5 melanoma it was 103%; in the test on UACC-62 melanoma, 108%. The growth was 104% in the test with LOX IMVI melanoma and 107% with SK-MEL-28 melanoma.

`COc1cc2c3c(n(C)c(=O)c2cc1OC)-c1cc2c(cc1C3=O)OCO2`: the growth in the test on HT29 colon was 47.4%; in the test with SNB-75 CNS, 10.5%; in the test on SNB-19 CNS, 54.6%; with U251 CNS it was 36%; in the test with PC-3 prostate it was 46.8%; with SK-MEL-5 melanoma, 63.6%. Further, the growth in the test with UACC-62 melanoma is 40.1%; in the test with LOX IMVI melanoma, 39.9%.

In the case of `OC1OC(COC(c2ccccc2)(c2ccccc2)c2ccccc2)C(O)C(O)C1O` (centres undefined), the growth is 98.6% in the test on HCT-15 colon; 72% with SNB-75 CNS; 91% with U251 CNS; 85.5% in the test with UACC-62 melanoma; 91.4% in the test on SK-MEL-28 melanoma.

Consider `O=[N+]([O-])c1ccc(N=Nc2ccccc2)cc1`, for which the growth in the test on HT29 colon was 92.2%; with SNB-75 CNS, 88.5%; in the test on SNB-19 CNS, 96.7%; in the test with U251 CNS it was 90.5%; in the test with PC-3 prostate it was 83.5%; in the test on SK-MEL-5 melanoma, 99%. Also, the growth was 91.4% in the test with UACC-62 melanoma, 92% in the test with LOX IMVI melanoma and 99.3% in the test with SK-MEL-28 melanoma.

For the molecule `O=C(NCCNC(=O)c1ccc(Cl)cc1Cl)c1ccc(Cl)cc1Cl`, the growth in the test with HCT-15 colon is 106%; in the test with SNB-75 CNS, 102%; with SNB-19 CNS it was 110%; in the test with PC-3 prostate, 84.5%; in the test on SK-MEL-5 melanoma it was 98.5%; in the test with UACC-62 melanoma it was 91.1%. Also, the values for the growth in the test on LOX IMVI melanoma and with SK-MEL-28 melanoma were 94.9% and 104%, respectively.

For the molecule `CCCCCCCCO`, the growth with HCT-15 colon is 98.3%; with SNB-75 CNS, 90.1%; with SNB-19 CNS it was 103%; in the test with PC-3 prostate it was 94.3%; with UACC-62 melanoma, 108%; with LOX IMVI melanoma, 105%. For the same molecule, the growth in the test with SK-MEL-28 melanoma is 112%.

As for `COc1cc(C2c3cc4c(cc3C3OC(=O)C2C3CO)OCO4)cc(OC)c1OC` (centres undefined), the growth in the test with HCT-15 colon was 3.35% (active); with SNB-75 CNS, 53.4%; with SNB-19 CNS, 46.6%; with U251 CNS, 19.7%; in the test with PC-3 prostate it was 19.2%; with SK-MEL-5 melanoma, -0.321% (active). Also, the growth in the test with UACC-62 melanoma was 29.7%; in the test on LOX IMVI melanoma, 7.4% (active); in the test on SK-MEL-28 melanoma, 49.4%.
